EBNA-1 inh: blocks EBNA-1 binding to DNA | 300,000 compounds, 0.34% hits | inhibition, % at 14.8 µM | EBNA-1 DNA binding, fluorescence polarization | AID 1950; in the data active means inhibition above about 28%
PAFAH1B3 inh: blocks human PAF acetylhydrolase 1B catalytic subunit 3 | Q15102 | recombinant PAFAH1B3, FP-rhodamine probe, fluorescence polarization | inhibition, % at 3.39 µM | 340,000 compounds, 0.28% hits;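 active means inhibition above the screen-wide average of all tested compounds plus 3 SD, cut at about 25% in these data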;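 further: 0% = enzyme with DMSO only and 100% = wells lacking PAFAH1B3 protein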
Target sequence (Q15102 whole entry, looked up): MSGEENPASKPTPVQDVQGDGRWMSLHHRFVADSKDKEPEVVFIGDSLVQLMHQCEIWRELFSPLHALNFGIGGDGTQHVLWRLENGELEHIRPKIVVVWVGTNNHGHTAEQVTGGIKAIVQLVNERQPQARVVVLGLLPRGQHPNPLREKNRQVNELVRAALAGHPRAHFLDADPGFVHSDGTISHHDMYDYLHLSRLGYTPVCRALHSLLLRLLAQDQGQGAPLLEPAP
ZTA DNA inh: counter-screen for EBNA-1 inhibitors: inhibitors of Epstein-Barr virus ZTA | inhibition, % at 11 µM | ZTA-DNA binding, fluorescence polarization | 320,000 compounds, 0.15% hits | P03206; in the data active means inhibition above about 33%
Target sequence (P03206 whole entry, looked up): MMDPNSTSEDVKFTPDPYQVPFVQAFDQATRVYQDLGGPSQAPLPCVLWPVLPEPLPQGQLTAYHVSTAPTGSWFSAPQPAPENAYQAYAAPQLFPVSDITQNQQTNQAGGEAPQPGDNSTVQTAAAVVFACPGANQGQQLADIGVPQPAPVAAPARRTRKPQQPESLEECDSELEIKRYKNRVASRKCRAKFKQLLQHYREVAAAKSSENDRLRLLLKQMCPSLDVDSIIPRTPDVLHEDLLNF
rCAG binder: binds r(CAG) RNA repeats; r(CAG) RNA repeat, TO-PRO-1 dye displacement fluorescence; inhibition, % at 3 µM; 370,000 compounds, 1.3% hits;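 active means inhibition above the plate cutoff, the mean of all test compounds on that plate plus 3 SD, cut at about 35% in these data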;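 further: 0% = DMSO alone and 100% = 100 µM mitoxantrone as full dye displacement; higher means more dye released from RNA so lower well fluorescence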
PAFAH2 FP inh: inhibitors of human PAFAH2 | recombinant PAFAH2, FP-rhodamine activity probe, fluorescence polarization | Q99487 | 340,000 compounds, 0.99% hits | inhibition, % at 3.39 µM;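 active means inhibition above the mean over all tested compounds plus 3 SD, cut at about 30% in these data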;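 further: inhibitors block probe labeling of enzyme so polarization drops; 0% = enzyme with DMSO and 100% = wells lacking PAFAH2 protein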
PAFAH1B2 inh: inhibitors of human PAFAH1B2. recombinant PAFAH1B2, FP-rhodamine activity probe, fluorescence polarization. 340,000 compounds, 1.2% hits. inhibition, % at 3.39 µM;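 active means inhibition above the mean of all tested compounds plus 3 SD, cut at about 24% in these data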;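 further: 0% = enzyme with DMSO and 100% = wells lacking PAFAH1B2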
Target sequence (P68402 whole entry, looked up): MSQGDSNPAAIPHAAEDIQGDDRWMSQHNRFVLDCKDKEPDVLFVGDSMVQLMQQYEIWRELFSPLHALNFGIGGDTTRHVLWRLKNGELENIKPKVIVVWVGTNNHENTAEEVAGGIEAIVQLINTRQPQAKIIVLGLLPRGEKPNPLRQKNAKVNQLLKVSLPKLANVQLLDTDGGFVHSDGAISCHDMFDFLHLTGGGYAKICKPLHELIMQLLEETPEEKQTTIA
PAFAH2 FP conf: PAFAH2 (human) inhibition, confirmed. recombinant PAFAH2, FP-rhodamine activity probe, fluorescence polarization. inhibition, % at 3.39 µM. shares compounds with PAFAH2 FP inh. 2,300 compounds, 65% hits;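 active means mean inhibition over three repeats above a set limit taken from the earlier primary screen, cut at about 30% in these data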;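 further: inhibitor blocks binding of rhodamine activity probe so polarization falls; 0% = enzyme with DMSO and 100% = wells lacking PAFAH2 protein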
Starred values were filed as active, the others as inactive; / = not tested or not shown. Most compounds without a hit are left out; they make up all but 2.9% or so of the library.

SMILES | EBNA-1 inh | PAFAH1B3 inh | ZTA DNA inh | rCAG binder | PAFAH2 FP inh | PAFAH1B2 inh | PAFAH2 FP conf
COCCNC(=S)N/N=C(\C)c1ccc(O)cc1 | -4.4 | 3.8 | -0.2 | -1.8 | -4.0 | 1.0 | /
O=c1cc(-c2ccccc2)nc2nc(-c3ccco3)[nH]n12 | -1.4 | 6.9 | 14.2 | 1.2 | 41.8* | 11.3 | 7.5
Cc1cccc(C)c1NC(=O)CN1C(=O)S/C(=C\c2cccn2-c2cccc(C(=O)O)c2)C1=O | -1.2 | 2.5 | -11.1 | 10.2 | 12.2 | 2.8 | /
CC(C)(C)OC(=O)n1cc(C(=O)c2ccccc2O)cn1 | -0.5 | 8.3 | -2.9 | -1.7 | 84.2* | 0.3 | 69.1*
CCCCCCCCN1[C@@H](CC(=O)OC)c2cc(F)ccc2S1(=O)=O | -2.7 | 0.0 | -13.0 | -8.6 | -5.9 | 9.5 | /
Cc1ccc(OCCSc2nnc(NC(=O)c3ccco3)s2)cc1 | 1.8 | -5.6 | 10.5 | 2.2 | -1.1 | 10.3 | /
Cc1cc(=O)oc2c3c(cc(OCC(=O)NC4CC4)c12)OC(C)(C)CC3 | 7.1 | -0.7 | -1.1 | -3.2 | 14.2 | 4.5 | /
CCOC(=O)CCNC(=O)N1CCC(CCOc2ccccc2)(C(=O)OCC)CC1 | -1.3 | 8.6 | -5.8 | -7.8 | -2.3 | -0.7 | /
C[C@@H]1COc2cc(Br)ccc2S(=O)(=O)N1Cc1cn(Cc2ccc(F)cc2)nn1 | / | / | / | 1.5 | / | / | /
Cc1ccc2nc(-c3ccc(NC(=O)CSc4nc(N)cc(=O)[nH]4)cc3)sc2c1 | 7.7 | -17.9 | 5.5 | 4.6 | -18.9 | -8.0 | /
CCN(c1ccc(NC(=O)COC(=O)c2ccc(C)c(S(=O)(=O)N3CCOCC3)c2)cc1)C(C)C | -1.7 | -2.8 | -7.1 | 5.6 | 38.9* | 0.9 | 22.6
C=C(C)C(O)CC/C(C)=C/Cc1c(O)ccc(C(=O)/C=C/c2ccc(O)cc2)c1O (stereo unspecified) | / | 9.0 | / | 27.2 | -6.8 | -2.5 | /
CCOC(=O)[C@@]12CN(C(=O)OC(C)(C)C)CC=C1N(Cc1ccc(OC)cc1)C(=O)[C@H]2CC(=O)N1CCCC1 | / | / | / | 2.5 | / | / | /
O=C(CCS(=O)(=O)c1ccc(Br)cc1)N1CCN(c2ccc(F)cc2)CC1 | 10.2 | 8.9 | -0.1 | -5.1 | 39.4* | 10.1 | 16.0
O=C(OCn1nnc2ccccc2c1=O)c1cccs1 | 12.5 | 5.0 | 10.1 | 1.8 | 47.0* | 6.2 | 36.5*
CCOc1cc2c(C#N)c(N3CCCC3)nc(N)c2c(N)n1 | 9.2 | 10.1 | -4.5 | 4.9 | -4.2 | 4.2 | /
COc1ccc(/C=C/C(=O)OCC(=O)Nc2ccc(Cl)c(S(=O)(=O)N(C)C)c2)cc1OC | 6.7 | -2.9 | 15.7 | 9.2 | 83.8* | -4.8 | 75.1*
O=C(/C=C/c1ccccc1)OCN1C(=O)c2ccccc2C1=O | 6.1 | 3.0 | 9.2 | -4.7 | 32.9* | -0.8 | 9.7
CCOC(=O)c1sc(=S)n(-c2ccccc2)c1N(C(C)=O)C(C)=O | 4.4 | -4.1 | -0.8 | 0.0 | 35.5* | 0.2 | 18.4
Cc1cc(NC(=O)c2ccc(NS(=O)(=O)c3ccc(C)c(C)c3)cc2)no1 | / | / | / | 11.6 | / | / | /
Cc1ccc(NC(=O)Cc2nc(CN(C)CC(=O)Nc3ccc(C)cc3)cs2)cc1 | / | 4.6 | -0.2 | -0.1 | 31.1* | 8.7 | 16.0
O=C(CCOc1ccccc1)Nc1cccc(S(=O)(=O)Nc2ccccc2Cl)c1 | -21.2 | 7.0 | -12.7 | 30.8 | 3.6 | 3.8 | /
CCCCOc1ccc(C(=O)OCC(=O)Nc2cc(C)c(C)cc2[N+](=O)[O-])cc1 | 16.2 | 0.6 | 25.7 | -0.8 | 12.5 | -0.2 | /
Cc1cn([C@H]2C[C@H](O)[C@@H](CNS(=O)(=O)N3CCCC3)O2)c(=O)[nH]c1=O | / | / | / | 0.3 | / | / | /
N#Cc1ccc(COC(=O)c2ccc3c(c2)OCO3)cc1 | 6.3 | -2.5 | 0.4 | -2.5 | -2.6 | -1.4 | /
SMILES | EBNA-1 inh | PAFAH1B3 inh | ZTA DNA inh | rCAG binder | PAFAH2 FP inh | PAFAH1B2 inh | PAFAH2 FP conf
CCCCNc1cc(C(=O)O)cc(S(N)(=O)=O)c1Oc1ccccc1 | 10.6 | 14.7 | 9.6 | 5.0 | 6.4 | 16.1 | /
Cc1ccc(N2CCN(/N=C\c3cccnc3)CC2)cc1 | / | / | / | -0.3 | / | / | /
COc1ccccc1NS(=O)(=O)c1ccc(OC)c([N+](=O)[O-])c1 | 4.6 | 6.8 | 16.6 | 1.3 | 5.7 | -3.9 | /
COc1ccc(C(=O)OCC(=O)Nc2cc(C)c(C)cc2[N+](=O)[O-])cc1 | 5.4 | -1.7 | 0.0 | 0.1 | 38.8* | -1.4 | 31.9*
COc1ccc(Cn2ccc3ccc(-c4ccc5ccn(Cc6ccccc6)c5c4)cc32)cc1 | / | / | / | 17.7 | / | / | /
O=C(COC(=O)c1ccccc1)Nc1cccc(S(=O)(=O)N2CCCCC2)c1 | / | 4.3 | / | 4.1 | 39.8* | 1.6 | 23.3
O=C(COC(=O)C1C2CC3OC(=O)C1C3C2)Nc1ccc(Cl)cc1 (stereo unspecified) | 9.0 | 2.4 | 6.3 | -1.6 | 83.6* | -0.1 | 73.7*
CC(OC(=O)c1cccc(N2C(=O)c3ccccc3C2=O)c1)C(=O)Nc1ccc(N(C)C)cc1 (stereo unspecified) | 9.7 | 0.4 | -3.0 | 2.5 | -2.0 | -5.2 | /
CCCc1cc(=O)oc2c3c(cc(OCC(=O)N[C@@H](C)C(=O)O)c12)OC(C)(C)CC3 | -23.4 | 6.5 | 0.3 | 12.0 | 28.0 | 1.8 | /
O=C(COC(=O)c1cccs1)Nc1ccccc1 | 8.3 | 3.5 | -0.3 | -1.7 | 76.7* | -5.0 | 77.5*
COc1cccc(NC(=O)COC(=O)C2C3CC4OC(=O)C2C4C3)c1 (stereo unspecified) | -13.1 | 10.6 | -2.4 | 1.0 | 78.8* | 1.4 | 68.5*
CN(C)c1ccc(C(=O)OCc2ccccc2)cc1 | 5.7 | 9.0 | -6.6 | 0.4 | 23.5 | 2.6 | /
COCCN1C(=O)c2ccc(C(=O)O)cc2C1=O | -3.0 | 10.8 | 14.0 | -1.1 | -0.2 | 5.0 | /
Cc1cc(NC(=O)COC(=O)CC2CCCC2)c([N+](=O)[O-])cc1C | 8.6 | 5.2 | 4.9 | 2.9 | 55.6* | 3.7 | 21.5
O=C(NC(c1cccnc1)C(F)(F)F)c1cc(COc2ccc3c(c2)CCCC3)on1 (stereo unspecified) | 11.4 | 2.1 | 12.6 | 3.2 | 4.8 | -0.4 | /
CCCCCCCCN1C(=O)[C@@H](CC(=O)NCCCCc2ccccc2)C[C@@]2(C(=O)OC)C1=C[C@H](COCc1ccccc1)O[C@@H]2C | / | / | / | 6.8 | / | / | /
Cc1ccc(NS(=O)(=O)c2cc(C(=O)O)ccc2Cl)cc1 | 3.6 | 0.0 | -5.1 | 2.5 | -0.2 | 19.8 | /
CC1CCCC(C(=O)O)N1C(=O)CCSC(=O)c1ccccc1 (stereo unspecified) | 5.9 | 11.1 | 14.7 | 0.8 | 44.3* | 2.4 | 45.6*
COc1ccc(/C=C/C(=O)OCC(=O)NC2CCCCCCC2)cc1 | / | 9.9 | / | 1.6 | 85.5* | 5.5 | 83.5*
Cc1ccc(NC2c3ncccc3C(=O)N2Cc2cccs2)cc1C (stereo unspecified) | 0.0 | 0.8 | -22.3 | -2.3 | 68.9* | 0.0 | -8.1
CCOc1ccc(NC(=O)COC(=O)c2n[nH]c3ccccc23)cc1 | / | 13.3 | / | 5.8 | 61.9* | 7.0 | 36.6*
O=C(COC(=O)CC1CC2CCC1C2)Nc1ccccc1[N+](=O)[O-] (stereo unspecified) | / | 14.4 | / | -1.1 | 66.0* | 10.5 | 58.8*
O=C1c2ccc3c4c(ccc(c24)C(=O)N1NC(=O)C(F)(F)F)CC3 | -5.8 | 11.8 | -5.4 | 12.0 | 9.6 | 3.5 | /
Nc1ccccc1C(=O)/C=C/c1ccc2c(c1)OCO2 | -14.4 | -1.0 | 8.2 | 1.7 | 2.4 | -1.5 | /
